High-throughput results deposited in PubChem BioAssay by several laboratories.
SENP7 block – inhibitors of human SENP7 protease. Q9BQF6. recombinant SENP7, Z-RLRGG-aminoluciferin luminescence, 40 min. inhibition, % at 5 µM. 1.5% of 330,000 active;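 active means inhibition above about 50% at the single test dose, limit read from the data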;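 further: plate controls were DMSO with enzyme for no effect and no enzyme buffer wells for full effect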
Target sequence (Q9BQF6 706-1050 limits assumed): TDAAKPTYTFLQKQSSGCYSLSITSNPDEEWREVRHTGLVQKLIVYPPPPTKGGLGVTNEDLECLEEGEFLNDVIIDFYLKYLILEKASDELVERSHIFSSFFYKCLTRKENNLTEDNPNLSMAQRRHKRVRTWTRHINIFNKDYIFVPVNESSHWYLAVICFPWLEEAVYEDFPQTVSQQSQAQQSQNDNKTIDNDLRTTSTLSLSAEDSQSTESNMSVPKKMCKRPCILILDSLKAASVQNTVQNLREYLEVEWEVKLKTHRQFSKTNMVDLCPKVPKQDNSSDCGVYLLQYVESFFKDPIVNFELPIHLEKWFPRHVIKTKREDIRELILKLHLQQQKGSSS
SENP8 block-1 – SENP8 (human) protease inhibition; recombinant SENP8, Nedd8 substrate fluorescence; inhibition, % at 20 µM; 0.64% of 360,000 active; AID 602440; in the data active means inhibition mostly above about 40%, no sharp cut-off; inactive means mostly below about 27%
EBI2 antag – antagonists of human EBI2 receptor; inhibition, % at 5 µM; 0.81% of 360,000 active; EBI2 beta-arrestin recruitment, luminescence, 7a,25-OHC stimulated; AID 651636; in the data active means inhibition above about 38%;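 further: enzyme fragment complementation signal reports receptor beta-arrestin coupling in cells; 0% = agonist plus DMSO wells and 100% = wells without agonist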
AHR activator – activates the human aryl hydrocarbon receptor. P35869. 2.5% of 320,000 active. activation, % at 5 µM. AHR-responsive luciferase reporter cells, luminescence; in the data active means activation above about 47%;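 further: 0% = vehicle wells and 100% = reference agonist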
SENP6 block – inhibitors of human SENP6 protease. 1.8% of 330,000 active. Recombinant SENP6 catalytic domain, aminoluciferin luminescence. inhibition, % at 10 µM. AID 2599. Q9GZR1;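 active means inhibition above about 50% at the single tested dose, limit read from the data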;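 further: plate controls were DMSO wells with enzyme for no effect and DMSO wells lacking enzyme for full effect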
SENP8 block-2 – SENP8 protease inhibition; Q96LD8; purified SENP8, Z-RLRGG-aminoluciferin cleavage, luminescence; inhibition, % at 10 µM; 1.2% of 330,000 active; in the data active means inhibition above about 50%
SENP8 conf – confirmation of human SENP8 protease inhibitors. shares compounds with SENP7 block. Recombinant SENP8, Z-RLRGG-aminoluciferin luminescence, 60 min. inhibition, % at 12.5 µM. 40% of 6,200 active;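 active means mean inhibition across replicates above about 50%, limit read from the data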
SENP6 conf – human SENP6 inhibition, confirmed | inhibition, % at 12.5 µM | 58% of 6,200 active | shares compounds with SENP7 block | recombinant SENP6, Z-RLRGG-aminoluciferin luminescence
SENP7 conf – confirmation of human SENP7 protease inhibitors; AID 488917; 69% of 6,200 active; shares compounds with SENP7 block; inhibition, % at 12.5 µM; recombinant SENP7, Z-RLRGG-aminoluciferin luminescence, 40 min
Casp3 SENP sel – selectivity test for SENP inhibitors: human caspase-3 inhibition. purified caspase-3, Z-DEVD-aminoluciferin luminescence, 60 min. AID 488918. inhibition, % at 12.5 µM. shares compounds with SENP7 block. 60% of 6,200 active;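 active means mean inhibition above about 50%, limit read from the data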;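 further: plate controls were enzyme with DMSO for no effect and wells without caspase-3 for full effect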
SENP luc ctr – luminescence interference (SENP counter-screen); shares compounds with SENP7 block; Pre-incubated SENP8/Z-RLRGG-aminoluciferin, luciferase luminescence interference; inhibition, % at 12.5 µM; 39% of 6,200 active;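 active means mean inhibition above about 50% when retested at one dose, limit read from the data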;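 further: plate controls were DMSO wells with completed reaction for no effect and substrate without enzyme for full effect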
The depositor's hits bear a star; . = no result shown. Most compounds without a hit are left out; they make up all but 5% or so of the library.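 How the source made its calls, unless noted: active means mean inhibition above about 50% in the one-dose retest (limit read from the data); inactive means the rest.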

SMILES	SENP7 block	SENP8 block-1	EBI2 antag	AHR activator	SENP6 block	SENP8 block-2	SENP8 conf	SENP6 conf	SENP7 conf	Casp3 SENP sel	SENP luc ctr
CCOc1ccc(/C=C2\CCC(C3CCCC3)C2=O)cc1 (stereo unspecified)	71.2*	10.8	18.9	1.1	11.2	30.6	16.3	18.4	15.4	36.1	3.5
C[C@]12c3[nH]c4cc(-c5ccco5)ccc4c3CCN1C(=O)[C@@H](CC(=O)NCc1cccc(C(F)(F)F)c1)C[C@@H]2C(=O)N1CCCCC1	-4.1	-373.1	21.7	.	.	.	.	.	.	.	.
O=C(O)/C=C/c1cccc(NC(=O)c2ccccc2)c1	69.4*	19.0	2.3	0.1	72.3*	47.7	69.1*	66.0*	89.9*	90.9*	70.6*
Cc1occc1C(=O)Nc1cccc(/C=C/C(=O)O)c1	11.5	20.1	-2.6	-1.8	29.1	-4.5	.	.	.	.	.
COC(=O)c1c(N)sc(C(=O)NCCc2ccccc2)c1C	88.6*	-67.0	-7.7	.	87.7*	74.7*	84.6*	82.3*	95.1*	88.6*	84.7*
Cc1ccc(COn2c(-c3ccc(Cl)cc3)nc3ccc([N+](=O)[O-])cc32)cc1	56.0*	21.6	13.8	4.3	67.2*	42.2	11.4	16.6	49.1	22.4	23.9
Nc1c(N2CCCC2)cc(Cl)c2nonc12	49.5	13.4	-2.3	0.8	91.4*	83.4*	45.8	85.6*	74.5*	10.6	1.7
Cc1cccc(/C(N)=N/OC(=O)c2cccs2)c1	97.0*	22.3	-1.7	-2.6	88.2*	91.2*	95.4*	96.0*	100.8*	97.1*	95.6*
O=c1c2ccccc2sc2ccc(C#CC3(O)CCCCC3)cc12	97.0*	-260.1	5.7	-10.9	98.3*	95.9*	97.1*	98.9*	102.5*	96.7*	44.1
C[C@H](CO)N1C[C@H](C)[C@H](CN(C)Cc2cccc(C(F)(F)F)c2)OCc2ccccc2-c2c(n(C)c3ccccc23)C1=O	.	12.6	-3.0	.	.	.	.	.	.	.	.
O=C(Nc1nc2ccccc2[nH]1)c1ccccc1F	98.9*	10.2	1.4	3.4	96.3*	97.2*	2.5	98.8*	102.4*	97.8*	97.2*
Cc1nc(SCC(N)=O)[nH]c(=O)c1Cc1ccc(OC(C)C)cc1	-0.5	13.1	-10.7	2.1	63.6*	-4.7	12.1	6.1	11.6	6.6	1.5
COc1ccc(C(C[N+](=O)[O-])c2c(C)cc3ccccn23)cc1 (stereo unspecified)	5.2	-31.9	3.7	16.0	-18.0	36.9	.	.	.	.	.
Cc1cccc(/C=N/Nc2nncc3ccccc23)c1	95.6*	5.1	6.1	10.7	91.6*	90.0*	73.9*	94.1*	102.2*	94.3*	12.8
CSc1nsc(/C=C/Nc2ccc(C(=O)O)cc2)c1C#N	2.6	-133.6	-2.2	10.4	58.4*	18.1	19.1	68.1*	88.6*	56.9*	28.0
Cc1ccc(NC(=S)N/N=C/c2c(C)nn(-c3ccccc3)c2N2CCCC2)cc1	-8.8	-95.4	-13.8	13.6	1.5	-3.2	.	.	.	.	.
CCOc1c(Cl)cc(C(=O)Nc2ccccc2C(=O)O)cc1Cl	8.5	-56.4	4.7	-2.3	60.0*	34.0	58.8*	57.3*	71.8*	34.2	67.7*
NNc1nc(-c2ccccc2)nc2sc3c(c12)CCCC3	79.8*	-150.4	9.4	74.7*	79.0*	65.7*	-7.1	11.8	19.7	15.6	15.5
CC1=CN2C(=N)/C(=C/c3ccco3)C(=O)N=C2S1	38.3	25.8	1.0	33.8	52.4*	14.3	32.4	28.3	71.3*	73.5*	2.1
COc1ccccc1/C=C/C=N/NC(=O)c1cccs1	-3.5	-163.7	22.1	-1.1	8.4	-16.4	.	.	.	.	.
